Records with an inconclusive call do not appear. Entries that show only a call come without a potency. The source made the active and inactive calls. Calls follow the shape of the dose curve; as a rule, active = well fitted inhibition curve with a large enough effect; inconclusive = small, poorly fitted or top-dose-only effect; inactive = flat fitted curve, though single readings scatter.
What follows are molecules tested on CP252 (assay: qHTS profiling for inhibitors of Plasmodium falciparum proliferation (AID 504749; also: nearly all actives have a fitted effect of over 60% in size)). Conditions: P. falciparum in erythrocytes, SYBR Green DNA, 72 h; series mostly up to 28.7 µM.
Method in brief: (§1)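 P. falciparum-infected erythrocytes (0.3% parasitemia, 2.5% hematocrit) incubated with compound 72 h at 37 C, 5% CO2. Parasite DNA detected by SYBR Green after lysis, overnight at room temperature; normalised to 0.29 uM artemisinin and DMSO.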
In the case of CCN(CC)CCOc1ccc(-c2nc3cc(Cl)ccc3s2)cc1, the Potency is reported as “inactive”. For CN=C(NC#N)Nc1ccc(C2=NNC(=O)C[C@@H]2C)cc1, the Potency was “inactive”. With CCCCCCOc1ccc(C(=N)N(CCCC)CCCC)c2ccccc12 the Potency was 10 µM (active). With CCCCCC(CC)COC(=O)CC(C(=O)OCC(CC)CCCC)S(=O)(=O)O (stereo unspecified) the Potency was “inactive”. With Cc1cn([C@H]2C[C@H](O)[C@@H](CO)O2)c(=O)[nH]c1=O the Potency was “inactive”. For CN(C)CCCN1c2ccccc2C(C)(C)c2ccccc21, the Potency was “inactive”. O=CCCCC=O was tested, and the Potency was “inactive”. CC(C)=O was tested, and the Potency was “inactive”. In the case of O=C(O)c1cc(=O)c2c3nc4ccccc4oc-3cc(=O)c2[nH]1, the Potency is reported as “inactive”. In the case of CCOC(=O)C1=C(C)NC(C)=C(C(=O)OCC)C1c1ccccc1C=CC(=O)OC(C)(C)C, the Potency is reported as 10 µM (active). In the case of COc1cc(-c2ccc(-[n+]3nc(-c4ccccc4)nn3-c3ccc([N+](=O)[O-])cc3)c(OC)c2)ccc1-[n+]1nc(-c2ccccc2)nn1-c1ccc([N+](=O)[O-])cc1, the Potency is reported as 8.91 µM (active). CCCCC(=O)O[C@]1(C(=O)CO)[C@H](C)C[C@H]2[C@@H]3CCC4=CC(=O)C=C[C@]4(C)[C@@]3(F)[C@@H](O)C[C@@]21C was tested, and the Potency was “inactive”. For CN1C(=O)CN2CCc3ccccc3C2c2cc(Cl)ccc21 (stereo unspecified), the Potency was “inactive”. For CC(C)N=c1cc2n(-c3ccc(Cl)cc3)c3ccccc3nc-2cc1Nc1ccc(Cl)cc1, the Potency was “inactive”. For CC1=C(/C=C/C(C)=C/C=C/C(C)=C/CO)C(C)(C)CCC1, the Potency was 10 µM (active). CCOC(=O)C1=CC2(CC)CCCN3CCc4c(n1c1ccccc41)C32 (stereo unspecified) was tested, and the Potency was 11.2 µM (active). In the case of CC1=C(/C=C/C(C)=C/C=C/C(C)=C/C=C/C=C(C)/C=C/C=C(C)/C=C/C2=C(C)C(=O)CCC2(C)C)C(C)(C)CCC1=O, the Potency is reported as “inactive”. COC(=O)[C@H]1[C@H]2CC3c4[nH]c5ccccc5c4CCN3C[C@@H]2CC[C@@H]1O (stereo partly specified) was tested, and the Potency was “inactive”.

Each molecule was assayed on CP256 in the same assay as above. Conditions: P. falciparum in erythrocytes, SYBR Green DNA, 72 h; series mostly up to 28.7 µM.
Method in brief: as §1
With CCN(CC)CCOc1ccc(-c2nc3cc(Cl)ccc3s2)cc1 the Potency was “inactive”. For CC[C@@]1(O)C(=O)OCc2c1cc1n(c2=O)Cc2cc3c([N+](=O)[O-])cccc3nc2-1, the Potency was 11.2 µM (active). With CN=C(NC#N)Nc1ccc(C2=NNC(=O)C[C@@H]2C)cc1 the Potency was “inactive”. With CC(=O)Oc1cc(C)c(OC(C)=O)c2ccccc12 the Potency was 10 µM (active). In the case of CCCCCC(CC)COC(=O)CC(C(=O)OCC(CC)CCCC)S(=O)(=O)O (stereo unspecified), the Potency is reported as “inactive”. For Cc1cn([C@H]2C[C@H](O)[C@@H](CO)O2)c(=O)[nH]c1=O, the Potency was “inactive”. With O=CCCCC=O the Potency was “inactive”. O=C(O)c1cc(=O)c2c3nc4ccccc4oc-3cc(=O)c2[nH]1 was tested, and the Potency was “inactive”. In the case of CCOC(=O)C1=C(C)NC(C)=C(C(=O)OCC)C1c1ccccc1C=CC(=O)OC(C)(C)C, the Potency is reported as “inactive”. In the case of CCCCC(=O)O[C@]1(C(=O)CO)[C@H](C)C[C@H]2[C@@H]3CCC4=CC(=O)C=C[C@]4(C)[C@@]3(F)[C@@H](O)C[C@@]21C, the Potency is reported as “inactive”. With CN1C(=O)CN2CCc3ccccc3C2c2cc(Cl)ccc21 (stereo unspecified) the Potency was “inactive”. For COC(=O)C1=C(C#N)NC(C)=C(C(=O)OC(C)C)C1c1cccc([N+](=O)[O-])c1 (stereo unspecified), the Potency was 7.94 µM (active). In the case of CC(C)N=c1cc2n(-c3ccc(Cl)cc3)c3ccccc3nc-2cc1Nc1ccc(Cl)cc1, the Potency is reported as “inactive”. CCOC(=O)C1=CC2(CC)CCCN3CCc4c(n1c1ccccc41)C32 (stereo unspecified) was tested, and the Potency was 6.31 µM (active). For O=C1CSC2(CCN(CCCN3c4ccccc4Sc4ccc(Cl)cc43)CC2)N1, the Potency was “inactive”. COC(=O)[C@H]1[C@H]2CC3c4[nH]c5ccccc5c4CCN3C[C@@H]2CC[C@@H]1O (stereo partly specified) was tested, and the Potency was “inactive”.

What follows are molecules tested on CP260 in the same assay as above. Conditions: P. falciparum in erythrocytes, SYBR Green DNA, 72 h; series mostly up to 28.7 µM.
Method in brief: as §1
For CC[C@@]1(O)C(=O)OCc2c1cc1n(c2=O)Cc2cc3c([N+](=O)[O-])cccc3nc2-1, the Potency was 3.55 µM (active). For CN=C(NC#N)Nc1ccc(C2=NNC(=O)C[C@@H]2C)cc1, the Potency was “inactive”. CCCCCCOc1ccc(C(=N)N(CCCC)CCCC)c2ccccc12 was tested, and the Potency was 4.47 µM (active). In the case of CCCCCC(CC)COC(=O)CC(C(=O)OCC(CC)CCCC)S(=O)(=O)O (stereo unspecified), the Potency is reported as “inactive”. With CN(C)CCCN1c2ccccc2C(C)(C)c2ccccc21 the Potency was “inactive”. CC(C)=O was tested, and the Potency was “inactive”. With O=C(O)c1cc(=O)c2c3nc4ccccc4oc-3cc(=O)c2[nH]1 the Potency was 12.6 µM (active). COc1cc(-c2ccc(-[n+]3nc(-c4ccccc4)nn3-c3ccc([N+](=O)[O-])cc3)c(OC)c2)ccc1-[n+]1nc(-c2ccccc2)nn1-c1ccc([N+](=O)[O-])cc1 was tested, and the Potency was 12.6 µM (active). C#C[C@]1(O)CC[C@H]2[C@@H]3CCC4=CCCC[C@@H]4[C@H]3C(=C)C[C@@]21CC was tested, and the Potency was “inactive”. With COC(=O)C1=C(C#N)NC(C)=C(C(=O)OC(C)C)C1c1cccc([N+](=O)[O-])c1 (stereo unspecified) the Potency was 11.2 µM (active). For CC1=C(/C=C/C(C)=C/C=C/C(C)=C/C=C/C=C(C)/C=C/C=C(C)/C=C/C2=C(C)C(=O)CCC2(C)C)C(C)(C)CCC1=O, the Potency was “inactive”. In the case of COC(=O)[C@H]1[C@H]2CC3c4[nH]c5ccccc5c4CCN3C[C@@H]2CC[C@@H]1O (stereo partly specified), the Potency is reported as “inactive”.

Reference: PubChem BioAssay (NCATS)
Potency is read from the fitted curve at half-maximal effect.
